Measured values taken from PubChem BioAssay (Tox21).
“And” between values parts separate entries of the source, which are not always exact repeats. Equal values may be shown once. Records with an inconclusive call do not appear. A call without a number means that no potency is given here. A structure can be active in one record and inactive in another. The source made the active and inactive calls. Unless noted, calls come from the whole dose curve.

Key:
[1] = qHTS assay to identify small molecule agonists of the peroxisome proliferator-activated receptor delta (PPARd) signaling pathway - cell viability counter screen (AID 743211; active = well fitted curve in the direction sought with a large enough effect in the repeat runs; an effect the other way counts as inactive or inconclusive; note: nearly all actives have a fitted effect of over 55% in size; note: potency is the fitted concentration of half-maximal effect)
How it was run: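 In the same wells used for beta-lactamase reporter measurement, cytotoxicity is scored by CellTiter-Glo. HEK293H PPARd-bla cells receive compound for 17 h at 37C following a 5 h settling period.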

[2] = qHTS assay to identify small molecule antagonists of the peroxisome proliferator-activated receptor delta (PPARd) signaling pathway - cell viability counter screen (AID 743213; active = well fitted curve in the direction sought with a large enough effect in the repeat runs; an effect the other way counts as inactive or inconclusive; note: nearly all actives have a fitted effect of over 50% in size; note: potency is the fitted concentration of half-maximal effect)
How it was run: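 Same-well viability: cells pre-incubated 5 h, dosed with compound plus 300 nM L165041, kept 17 h at 37 C, FRET substrate 2 h RT, then CellTiter-Glo 30 min RT and luminescence.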

[3] = qHTS assay to identify small molecule agonists of the farnesoid-X-receptor (FXR) signaling pathway - cell viability counter screen (AID 743218; active = well fitted curve in the direction sought with a large enough effect in the repeat runs; an effect the other way counts as inactive or inconclusive; note: nearly all actives have a fitted effect of over 45% in size; note: potency is the fitted concentration of half-maximal effect)
How it was run: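 FXR-UAS-bla HEK 293T cells, plated 5 h at 37 C, were exposed to compounds for 16 h at 37 C. CellTiter-Glo was then added to the same wells as the bla readout; luminescence read after 30 min at room temperature.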

[4] = qHTS assay to identify small molecule antagonists of the farnesoid-X-receptor (FXR) signaling pathway - cell viability counter screen (AID 743221; active = well fitted cell-killing curve with a large enough effect in the repeat runs, not every such curve was filed as active; note: nearly all actives have a fitted effect of over 50% in size)
How it was run: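 Here viability was scored by luminescence after CellTiter-Glo addition to wells already read for beta-lactamase. Prior treatment: compound plus CDCA (50 uM final), 16 h, 37 C, HEK 293T FXR-bla cells.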

[5] = qHTS assay to identify small molecule agonists of the NFkB signaling pathway - cell viability counter screen (AID 1159515); note: nearly all actives have a fitted effect of over 55% in size; note: potency is the fitted concentration of half-maximal effect
How it was run: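 NFkB-bla ME-180 cells, 2,000/well, were plated overnight at 37 C, 5% CO2, then exposed to compounds in DMSO for 5 hr. After the bla FRET read, CellTiter-Glo was added to the same wells; luminescence was read after 30 min at room temperature.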

[6] = qHTS assay to identify small molecule antagonists of the retinoid-related orphan receptor gamma (ROR-gamma) signaling pathway - cell viability counter screen (AID 1159520; active = well fitted curve in the direction sought with a large enough effect in the repeat runs; an effect the other way counts as inactive or inconclusive; note: nearly all actives have a fitted effect of over 50% in size; note: potency is the fitted concentration of half-maximal effect)
How it was run: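 Cytotoxicity was read from cellular ATP (CellTiter-Glo luminescence) after 16 hr at 37 C with 1 uM doxycycline induction. The inducer was added 2 hr after compound transfer to Tet-on ROR gamma CHO cells.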

[7] = target: Nuclear receptor ROR-gamma (Homo sapiens) (UniProt P51449); assay: qHTS assay to identify small molecule antagonists of the retinoid-related orphan receptor gamma (ROR-gamma) signaling pathway (AID 1159521; active = well fitted curve in the direction sought with a large enough effect in the repeat runs; an effect the other way counts as inactive or inconclusive; note: nearly all actives have a fitted effect of over 50% in size; note: potency is the fitted concentration of half-maximal effect)
How it was run: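 Test compounds were applied to Tet-on RORγ CHO cells 2 h ahead of doxycycline hyclate (1 uM final). Luciferase reporter activity was quantified by luminescence after 16 h at 37 C and 5% CO2.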

[8] = qHTS assay to identify small molecule agonists of the AP-1 signaling pathway - cell viability counter screen (AID 1159525); note: nearly all actives have a fitted effect of over 55% in size; note: potency is the fitted concentration of half-maximal effect
How it was run: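 Luminescent ATP readout (Cell Titer Glo, 30 min RT), normalised to DMSO and tetra n-octyl ammonium bromide controls. Cells were ME-180 AP-1-bla in 0.5% dialyzed FBS Opti-MEM, with a 5 h, 37 °C compound exposure.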

[9] = qHTS assay to identify small molecule agonists of the AP-1 signaling pathway (AID 1159526)
[10] = target: Vitamin D3 receptor (Homo sapiens) (UniProt P11473); assay: qHTS assay to identify small molecule agonists of the vitamin D receptor (VDR) signaling pathway (AID 743222)
Sequence of Vitamin D3 receptor (Homo sapiens) (P11473 whole entry, looked up): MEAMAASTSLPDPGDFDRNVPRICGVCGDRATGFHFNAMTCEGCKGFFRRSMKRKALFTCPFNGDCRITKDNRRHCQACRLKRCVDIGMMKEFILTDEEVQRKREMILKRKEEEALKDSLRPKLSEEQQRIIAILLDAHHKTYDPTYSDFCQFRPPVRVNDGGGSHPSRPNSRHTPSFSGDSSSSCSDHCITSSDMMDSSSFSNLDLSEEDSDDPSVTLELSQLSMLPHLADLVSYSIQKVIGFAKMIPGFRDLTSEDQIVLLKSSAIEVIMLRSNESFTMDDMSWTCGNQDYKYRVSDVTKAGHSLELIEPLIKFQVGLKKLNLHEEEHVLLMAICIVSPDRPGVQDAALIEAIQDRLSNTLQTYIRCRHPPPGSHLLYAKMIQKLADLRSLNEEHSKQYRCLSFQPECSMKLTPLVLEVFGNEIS
How it was run: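 VDR-bla cells were plated 4 h at 37C/5% CO2, then exposed to compounds in DMSO for 16 h. After LiveBLAzer B/G FRET substrate addition and 2 h at room temperature, beta-lactamase reporter fluorescence was read.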

[11] = target: Vitamin D3 receptor (Homo sapiens) (UniProt P11473); assay: qHTS assay to identify small molecule antagonists of the vitamin D receptor (VDR) signaling pathway (AID 743223; active = well fitted inhibition curve with a large enough effect in the signal ratio in the repeat runs, not every such curve was filed as active; the % refers to the signal ratio; note: potency is the fitted concentration of half-maximal effect)
How it was run: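 Inhibition of agonist-driven VDR signalling is scored in VDR-bla cells: 3 nM final 1alpha,25-dihydroxyvitamin D3 plus compound, 16 h at 37C, then beta-lactamase detection by FRET substrate fluorescence after 2 h.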

[12] = qHTS assay to identify small molecule agonists of the vitamin D receptor (VDR) signaling pathway - cell viability counter screen (AID 743224; active = well fitted curve in the direction sought with a large enough effect in the repeat runs; an effect the other way counts as inactive or inconclusive)
How it was run: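 VDR-bla cells were preincubated 4 h at 37C/5% CO2, then exposed to compounds for 16 h. After the 2 h room-temperature bla FRET read, CellTiter-Glo was added to the same wells and luminescence read after 30 min.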

[13] = qHTS assay to identify small molecule antagonists of the vitamin D receptor (VDR) signaling pathway - cell viability counter screen (AID 743225; active = well fitted curve in the direction sought with a large enough effect in the repeat runs; an effect the other way counts as inactive or inconclusive; note: nearly all actives have a fitted effect of over 50% in size)
How it was run: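 Compounds were pinned onto VDR-bla HEK 293T cells together with 1-alpha,25-dihydroxyvitamin D3 at 3 nM final. After 16 h at 37C and 5% CO2 plus the reporter readout, cell viability was measured by CellTiter-Glo luminescence (30 min, room temperature).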

[14] = qHTS assay to identify small molecule agonists of the endoplasmic reticulum stress response signaling pathway (AID 1159516; active = well fitted activation curve with a large enough effect in the signal ratio in the repeat runs, not every such curve was filed as active; the % refers to the signal ratio)
How it was run: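 CellSensor ESRE-bla HeLa cells, carrying a beta-lactamase reporter driven by the ER stress response element, were plated overnight and exposed to compounds for 5 hr at 37 C. Reporter activity was read as FRET substrate fluorescence after 2 hr at room temperature.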

[15] = qHTS assay to identify small molecule agonists of the endoplasmic reticulum stress response signaling pathway - cell viability counter screen (AID 1159517)
How it was run: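 Cells, HeLa ESRE-bla; density, 1,500/well; dosing, 5 hr at 37 C, 5% CO2; readout, CellTiter-Glo luminescence after 30 min RT.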

[16] = target: Retinoic acid receptor RXR-alpha (Homo sapiens) (UniProt P19793); assay: qHTS assay to identify small molecule agonists of the RXR signaling pathway (AID 1159527); note: nearly all actives have a fitted effect of over 35% in size; note: potency is the fitted concentration of half-maximal effect
Sequence of Retinoic acid receptor RXR-alpha (Homo sapiens) (P19793 whole entry, looked up): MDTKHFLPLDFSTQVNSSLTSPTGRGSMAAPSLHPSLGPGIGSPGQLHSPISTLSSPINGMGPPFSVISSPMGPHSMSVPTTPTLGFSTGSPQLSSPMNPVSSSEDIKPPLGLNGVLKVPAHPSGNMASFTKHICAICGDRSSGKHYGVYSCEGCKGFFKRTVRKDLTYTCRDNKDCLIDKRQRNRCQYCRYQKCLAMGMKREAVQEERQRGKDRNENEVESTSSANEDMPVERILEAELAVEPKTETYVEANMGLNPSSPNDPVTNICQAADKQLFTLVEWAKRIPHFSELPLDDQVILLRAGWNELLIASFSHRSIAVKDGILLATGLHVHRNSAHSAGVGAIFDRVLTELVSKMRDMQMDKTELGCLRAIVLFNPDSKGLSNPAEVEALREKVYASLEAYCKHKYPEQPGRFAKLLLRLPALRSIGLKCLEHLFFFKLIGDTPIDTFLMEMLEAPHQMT
How it was run: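 Using 9-cis retinoic acid as the reference agonist, chemicals were tested in HEK 293T cells […] for 16 hr; substrate loading lasted 2 hr at room temperature.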

[17] = target: Peroxisome proliferator-activated receptor delta (Homo sapiens) (UniProt Q03181); assay: qHTS assay to identify small molecule agonists of the peroxisome proliferator-activated receptor delta (PPARd) signaling pathway (AID 743212)
Sequence of Peroxisome proliferator-activated receptor delta (Homo sapiens) (Q03181 whole entry, looked up): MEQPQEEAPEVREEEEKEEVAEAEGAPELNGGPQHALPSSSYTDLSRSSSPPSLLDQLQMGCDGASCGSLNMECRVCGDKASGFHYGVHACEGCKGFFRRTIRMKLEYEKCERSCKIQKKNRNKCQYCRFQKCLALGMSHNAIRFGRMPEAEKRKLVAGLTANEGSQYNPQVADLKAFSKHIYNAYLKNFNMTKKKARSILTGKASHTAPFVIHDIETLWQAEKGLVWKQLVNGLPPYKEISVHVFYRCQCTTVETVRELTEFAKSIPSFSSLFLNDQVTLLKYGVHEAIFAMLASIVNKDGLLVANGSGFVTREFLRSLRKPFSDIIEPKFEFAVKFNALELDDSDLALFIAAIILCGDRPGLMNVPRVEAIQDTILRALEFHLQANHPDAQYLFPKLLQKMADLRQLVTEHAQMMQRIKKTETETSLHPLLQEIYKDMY
How it was run: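 HEK293H UAS-bla reporter cells, human PPARd system; compounds delivered in DMSO after 5 h plating, then at 37 C. Beta-lactamase FRET read, 2 h RT substrate step.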

[18] = target: Peroxisome proliferator-activated receptor delta (Homo sapiens) (UniProt Q03181); assay: qHTS assay to identify small molecule antagonists of the peroxisome proliferator-activated receptor delta (PPARd) signaling pathway (AID 743215; active = well fitted inhibition curve with a large enough effect in the signal ratio in the repeat runs, not every such curve was filed as active; the % refers to the signal ratio;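 note: cells stimulated with agonist L165041 at 300 nM final during compound exposure; series mostly up to about 62 µM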)
How it was run: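 PPARd UAS-bla HEK293H cells were pre-incubated 5 h at 37 C, then given test compounds in DMSO plus agonist L165041 (300 nM final). After 17 h at 37 C, beta-lactamase FRET substrate was added; fluorescence read after 2 h at room temperature.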

Row | SMILES | Potency [1] | Potency [2] | Potency [3] | Potency [4] | Potency [5] | Potency [6] | Potency [7] | Potency [8] | Potency [9] | outcome [10] | Potency [11] | Potency [12] | Potency [13] | outcome [14] | Potency [15] | Potency [16] | outcome [17] | outcome [18]
1 | CCCCCCCCCCn1cc[n+](C)c1 | 4.41 µM (active) and 24.6 µM (active) and 35.6 µM (active) | 22.1 µM (active) | 55.5 µM (active) and inactive | inactive | inactive | inactive | 7.73 µM (active) [middle of 5 runs] | inactive | inactive |  |  |  |  |  |  |  |  | 
2 | N#CS | inactive | inactive |  | inactive | inactive | inactive |  | inactive | inactive | inactive | inactive | inactive | inactive | inactive | inactive | inactive |  | 
3 | CC(=O)O | inactive | inactive |  | inactive | inactive | inactive |  | inactive | inactive |  |  | inactive | inactive | inactive | inactive | inactive |  | 
4 | O=[N+]([O-])O | inactive | inactive |  | inactive | inactive | inactive |  | inactive | inactive |  |  | inactive | inactive | inactive | inactive | inactive and 21.9 µM (active) |  | 
5 | Cc1cc(Cl)ccc1OCC(=O)O | inactive | inactive |  | inactive | inactive | inactive | inactive | inactive | inactive | inactive | inactive |  | inactive | inactive | inactive | inactive |  | 
6 | O=C(O)COc1ccc(Cl)cc1Cl | inactive | inactive | inactive | inactive | inactive | inactive |  | inactive | inactive | inactive | inactive |  | inactive | inactive | inactive | inactive | inactive | inactive
7 | CCCCn1cc[n+](C)c1 | inactive | inactive | inactive | inactive | inactive | inactive |  | inactive | inactive |  |  |  | inactive | inactive | inactive | inactive |  | 
8 | CCCCCCCCCCCCCCCCn1cc[n+](C)c1 |  |  |  |  | 44.6 µM (active) and inactive and 24.6 µM (active) | inactive and 61.7 µM (active) and 30.7 µM (active) |  | inactive and 21.9 µM (active) | inactive | inactive | 15.5 µM (active) |  |  | inactive |  | inactive | inactive | inactive
9 | CC[N+](CC)(CC)CC | inactive | inactive |  | inactive | inactive | inactive | inactive | inactive | inactive | inactive | inactive |  | inactive | inactive | inactive | inactive |  | 
10 | CCCC[N+]1(C)CCCC1 | inactive | inactive |  | inactive | inactive | inactive | inactive | inactive | inactive |  |  |  | inactive | inactive | inactive | inactive |  | 
11 | COc1ccccc1N | inactive | inactive |  | inactive | inactive | inactive | inactive | inactive | inactive |  |  |  | inactive | inactive | inactive | inactive |  | 
12 | Nc1ccccc1 | inactive | inactive |  | inactive | inactive | inactive | inactive | inactive | inactive | inactive | inactive |  | inactive | inactive | inactive | inactive |  | 
13 | O=c1nc(O)n(Cl)c(=O)n1Cl | inactive | inactive |  | inactive | inactive | inactive | inactive | inactive | inactive |  |  |  | inactive | inactive | inactive | inactive |  | 
14 | C=CCOC(Cn1ccnc1)c1ccc(Cl)cc1Cl (centres undefined) | 49 µM (active) and inactive | inactive |  | inactive | inactive | inactive | 21.8 µM (active) and 29.8 µM (active) | inactive |  | inactive | inactive |  | inactive |  | inactive | inactive |  | 
15 | CCCCCCCCCCCC(=O)O | inactive | inactive | inactive | inactive | inactive | inactive |  | inactive | inactive |  |  |  | inactive | inactive | inactive | 55.1 µM (active) and 63 µM (active) |  | 
16 | O=C(O)c1ccccc1O | inactive | inactive | inactive | inactive | inactive | inactive |  | inactive | inactive |  |  |  | inactive | inactive | inactive | inactive |  | 
